Screening results: PubChem, The Scripps Research Institute Molecular Screening Center
An excerpt weighted towards active compounds, which were near 3.4% of everything screened.
TEAD-YAP inh – TEAD-YAP interaction inhibition | actives 1.4% (n = 640,000) | HEK-TIYL cells, TEAD-Gal4/YAP UAS-luciferase luminescence | inhibition, % at 9.12 µM; in the data active means inhibition above about 32%
MITF inh – inhibitors of human MITF | AlphaScreen MITF homodimerization, bead proximity signal | inhibition, % at 2.6 µM | actives 0.91% (n = 650,000); in the data active means inhibition above about 50%
Target sequence (O75030 whole entry, looked up): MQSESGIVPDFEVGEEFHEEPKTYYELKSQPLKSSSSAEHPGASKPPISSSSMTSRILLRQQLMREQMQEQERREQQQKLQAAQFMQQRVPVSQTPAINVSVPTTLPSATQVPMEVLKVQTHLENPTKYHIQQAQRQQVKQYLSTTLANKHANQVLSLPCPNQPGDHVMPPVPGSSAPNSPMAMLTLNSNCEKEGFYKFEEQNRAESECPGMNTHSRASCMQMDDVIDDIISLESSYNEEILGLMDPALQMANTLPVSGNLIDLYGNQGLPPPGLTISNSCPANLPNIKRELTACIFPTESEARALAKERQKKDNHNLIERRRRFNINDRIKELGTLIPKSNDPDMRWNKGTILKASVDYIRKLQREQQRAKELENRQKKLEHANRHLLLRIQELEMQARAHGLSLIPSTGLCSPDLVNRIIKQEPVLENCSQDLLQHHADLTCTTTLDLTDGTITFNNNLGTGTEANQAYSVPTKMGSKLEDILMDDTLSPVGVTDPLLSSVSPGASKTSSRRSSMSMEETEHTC
GPR151 ag – activates the human receptor GPR151; Q8TDV0; PathHunter beta-arrestin GPR151 cells, luminescence; activation, % at 11.2 µM; actives 1% (n = 650,000); in the data active means activation above about 4.9%
FBW7 act – human FBW7 E3 ligase activation, primary screen; AlphaScreen FBW7–phospho-cyclin E peptide binding, activator screen; normalized activity (activation), % at 26.1 µM; actives 0.13% (n = 650,000); in the data active means normalized activity above about 1.9%;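 further: purified mutant Fbw7 with reduced substrate affinity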
Large screens that a line does not name were inactive; ! = not confirmed by another sample.

CC(C)(C)C1CCc2c(sc(NC(=O)c3ccco3)c2C(=O)O)C1 (stereo not drawn)	TEAD-YAP inh 89.7
CSc1ccccc1C(=O)Nc1nc2nc(C)cc(C)c2s1	FBW7 act 8.8
O=C(Nc1ccc2c(c1)OCO2)C1CC12CCN(C(=O)c1ccc(-n3ccnc3)cc1)CC2 (stereo not drawn)	none
O=C(NCC1CCCO1)c1nn(-c2ccc(F)cc2)cc1OCc1ccc(F)cc1 (stereo not drawn)	none
CC(C)c1ccccc1OCC(=O)NN1C(=O)c2ccccc2C1=O	TEAD-YAP inh 34
CC(=O)Nc1cccc(NC(=O)CSc2ncnc3scc(-c4ccccc4)c23)c1	none
Cc1ncn(-c2ccc(Nc3ncc(Br)c(-c4cnn(C)c4)n3)cc2)n1	TEAD-YAP inh 69
CCn1c2cc(C)sc2c2cnn(CC(=O)NC3CCCCC3)c(=O)c21	none
CCOc1ccc(S(=O)(=O)N2c3ccc(C)cc3C(C)=CC2(C)C)cc1	TEAD-YAP inh 64
O=C1C(=C2SCCS2)CC/C1=C\c1ccco1	MITF inh 91
O=C(c1ccccc1)N1C(=O)c2ccccc2C1=O	FBW7 act 2.5
Cc1ccc(CNC(=O)CSc2nc3nc(C)c(Cc4cc(C)ccc4C)c(C)n3n2)cc1	none
O=C(Nc1ccc(-c2ccc(NC(=O)c3ccc(Cl)cc3)cc2)cc1)c1ccc(Cl)cc1	FBW7 act 39.1
CC(=O)NNC(=O)c1ccc(Cl)cc1	none
O=C(N/N=C/c1cccc(O)c1O)c1ccccn1	MITF inh 81
CCOC(=O)c1c(NC(=O)c2ccc(OC)cc2OC)sc(C(=O)N(C)C)c1C	none
COc1ccc(/C=C2/C(=O)NN(c3ccccc3)C2=O)cc1Br	none
COc1ccc(/C=C2\C(=O)Nc3ccc(Br)cc32)c(OC)c1OC	TEAD-YAP inh 53
CC(C)(C)c1cc(-c2nc3ccccc3[nH]2)n[nH]1	TEAD-YAP inh 96
COc1ccc(Br)cc1C1N(c2ccc(C)cc2)CCN1c1ccc(C)cc1	none
CCOC(=O)c1sc2ncnc(N3CCN(c4ccccc4)CC3)c2c1C	none
CS(=O)(=O)c1cnc2ncnn2c1C1CCCN(C(=O)c2ccno2)C1 (stereo not drawn)	none
Cn1c(=O)c2nc(SCC(=O)Nc3cccc4ccccc34)n(C)c2n(C)c1=O	none
CC(=O)c1ccc(N=c2oc3cc(O)ccc3cc2C(N)=O)cc1	TEAD-YAP inh 60
O=c1ccn(C2OC(COc3ccc([N+](=O)[O-])cc3)C(O)C2O)c(=O)[nH]1 (stereo not drawn)	none
CCOC(=O)CSC1=C(C#N)C(=O)NC(c2ccc(OC)cc2)S1 (stereo not drawn)	none
O=C(NCc1ccccc1)c1ccc(CN2CCC(Cc3ccccc3)CC2)cc1	none
CCc1cccc(NS(=O)(=O)c2ccc3c(c2)n(C)c(=O)n3C)c1	none
COc1c2occc2cc2ccc(=O)oc12	FBW7 act 2.0!
COc1ccc(C(=O)NC(=S)Nc2cccc(NC(=O)c3ccco3)c2)cc1	TEAD-YAP inh 33
COc1ccc(-c2nc(NCCOc3ccccc3)c3ncn(CCN4CCCC4=O)c3n2)cc1	TEAD-YAP inh 34
NC(=O)c1ccc(NC(=O)C(=O)c2c(O)[nH]c3ccccc23)cc1	none
Cn1cc(CNc2nncc(-c3ccc(Cl)cc3)n2)cn1	none
NC(=O)c1ccc(-n2c(CCC(=O)O)ccc2-c2ccccc2)cc1	none
O=C(Nc1ccccc1C(F)(F)F)c1ccc(CN2CCN(c3ccccc3)CC2)cc1	TEAD-YAP inh 47
Cc1nc2ccc3nc(NC(=O)c4ccco4)sc3c2s1	FBW7 act 25.7
CCc1ccccc1NC(=O)c1ccc2c(=O)n3c(nc2c1)CCCCC3	none
CC(C)n1c(/C=N/Nc2nc3ccccc3[nH]2)nc2ccccc21	TEAD-YAP inh 37
CCOc1cc2nc3c4cc(Br)ccc4n(CCC(C)C)c3nc2cc1OCC	none
COc1cccc(CN2CCN(C3CCN(Cc4ccccc4)CC3)CC2)c1	none
CCOc1ccccc1OCC(=O)N/N=C/c1cc(C)ccc1O	TEAD-YAP inh 61.0
CCOC(=O)C1=C(C)N=c2s/c(=C\c3ccc(C)o3)c(=O)n2C1c1ccc(C(C)C)cc1 (stereo not drawn)	none
Clc1ccccc1-c1nc(N2CCCC2)c2ccccc2n1	none
FC(F)(F)c1cc(Nc2nccc(-c3cncc(N4CCOCC4)c3)n2)ccc1Cl	none
COc1ccc(C(=O)Nc2cc(=O)n(C)c(=O)n2C)cc1	none
Cn1cnnc1SCC(=O)N=C1NC(=O)CS1	none
Cc1ncn(-c2ccc(Nc3cc(-c4nocc4-c4c(C)n[nH]c4C)ccn3)cc2)n1	TEAD-YAP inh 47.9
Cc1cccc(NC(c2ccccn2)c2ccc3ccc(C)nc3c2O)n1 (stereo not drawn)	TEAD-YAP inh 49
Fc1ccccc1-c1cnn2c(NCCc3cccnc3)ccnc12	TEAD-YAP inh 91
Cn1c(=N)n(CC(=O)c2ccccc2)c2ccccc21	TEAD-YAP inh 44.9
CC1(C)OC(=O)C(=CNc2sc3c(c2C#N)CCCC3)C(=O)O1	none
CCOC(=O)C1=C(N)n2c(s/c(=C\c3ccc(O)cc3)c2=O)=C(C#N)C1c1ccc(O)cc1 (stereo not drawn)	none
COC(=O)c1cc(Nc2cccc(OC)c2)c2cc(Cl)ccc2n1	TEAD-YAP inh 37.7
CC1CC(C)CN(S(=O)(=O)c2ccc(C(=O)Nc3sc4c(c3C#N)CCCCC4)cc2)C1 (stereo not drawn)	none
CNS(=O)(=O)c1cccc(C(=O)OCC(=O)c2cc(C)n(Cc3cccs3)c2C)c1	TEAD-YAP inh 58.4
CCOC(=O)C1=CN(C(C)C)C=C(C(=O)OCC)C1c1cccc(OC)c1	FBW7 act 8.5
COc1ccc(Br)cc1CN1CCCCC1	none
c1cc(-n2cnc3c(NC4CC4)nc(NCCN4CCOCC4)nc32)cs1	TEAD-YAP inh 41
CC(C)CNC(=O)c1cc(-c2ccc(O)cc2)on1	TEAD-YAP inh 39
O=C(Nc1ccc(Cl)c(C(F)(F)F)c1)C1CC1	none
CN1CCN(c2cccc(-c3ccnc(Nc4ccc(-n5ccnn5)cc4)n3)c2)CC1	TEAD-YAP inh 68
CCn1ccc(C(=O)NC2CCCCC2)n1	none
CCOCCCNC(=O)CCCOc1ccc(Cl)cc1Cl	none
O=C(Cn1cc(C(=S)N2CCOCC2)c2ccccc21)Nc1ccc2c(c1)OCO2	none
CCN(CC)CCN(C(=O)c1ccn(C)n1)c1nc2c(F)cccc2s1	none
CCOC(=O)C1=C(c2ccccc2)N=c2s/c(=C\c3ccc4c(c3)OCO4)c(=O)n2C1c1cc(C(C)C)c(OC)cc1C (stereo not drawn)	FBW7 act 2.7
O=C(OCCO[N+](=O)[O-])c1cccnc1	none
CC(=O)Nc1cccc(Oc2ccc3c(c2)C(=O)N(c2cccc(OC(C)=O)c2)C3=O)c1	TEAD-YAP inh 46
O=C(C1CC1)N1CCc2ccc(NS(=O)(=O)c3ccc4c(c3)OCCO4)cc21	TEAD-YAP inh 48.1
Cc1ccc(Nc2cc(C)nn2-c2nc(C)cc(=O)[nH]2)cc1	TEAD-YAP inh 58
c1ccc(-n2cnc3c(NCc4nc5ccccc5[nH]4)nc(Nc4cccnc4)nc32)cc1	TEAD-YAP inh 72.6
CCCOc1ccc(C2(C)NC(=O)N(C)C2=O)cc1 (stereo not drawn)	none
